Assay results as given in PubChem BioAssay AID619 (University of Pittsburgh Molecular Library Screening Center, 2007).
In all, about 97,000 compounds went through this assay and about 520 (0.54%) were called active. The sample holds actives, similar compounds and a random draw of the others, so the mix is not that of the screen.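 The calls were made as follows: active = inhibition of 50% or more in the single-concentration screen; inactive = inhibition below 50%.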

These compounds were tested against Serine/threonine-protein kinase PLK1 (Homo sapiens) (UniProt P53350) (assay: Plk1 peptide phosphorylation blockers – biochemical, TR-FRET, primary screen (AID 619;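 also: 0% = DMSO max control and 100% = H-89 dihydrochloride min control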)). Conditions: recombinant PLK1 kinase, at 10 µM, stronger effect = higher value.
Sequence of Serine/threonine-protein kinase PLK1 (Homo sapiens) (P53350 whole entry, looked up): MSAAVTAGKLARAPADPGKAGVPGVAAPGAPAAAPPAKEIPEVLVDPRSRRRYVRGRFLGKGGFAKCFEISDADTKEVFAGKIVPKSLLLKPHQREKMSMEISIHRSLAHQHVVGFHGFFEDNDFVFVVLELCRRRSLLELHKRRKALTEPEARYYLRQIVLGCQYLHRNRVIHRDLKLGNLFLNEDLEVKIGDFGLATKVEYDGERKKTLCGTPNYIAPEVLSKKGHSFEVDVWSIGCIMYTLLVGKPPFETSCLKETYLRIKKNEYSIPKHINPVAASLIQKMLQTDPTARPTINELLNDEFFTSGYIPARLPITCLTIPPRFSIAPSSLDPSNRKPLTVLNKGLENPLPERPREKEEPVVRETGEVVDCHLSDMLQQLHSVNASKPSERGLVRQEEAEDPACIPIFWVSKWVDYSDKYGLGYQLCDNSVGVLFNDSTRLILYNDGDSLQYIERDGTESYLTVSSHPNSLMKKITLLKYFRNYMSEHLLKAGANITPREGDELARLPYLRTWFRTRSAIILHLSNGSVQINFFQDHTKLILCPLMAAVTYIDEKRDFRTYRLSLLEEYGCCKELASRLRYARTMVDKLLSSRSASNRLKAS

inhibition, active:
O=C(CCS(=O)(=O)c1ccccc1)Nc1nc2c(s1)CCCC2 68.7%
Cc1onc(-c2ccccc2)c1C(=O)Nc1ccccc1C#N 66.8%
CCOc1ccccc1C1CC(c2ccccc2)Nc2nc(N)nn21 (stereo not drawn) 64%
CN1CCN(c2cc(=O)n(-c3ccc(Cl)cc3)c(=O)[nH]2)CC1 67.4%
COc1ccc(-c2nc(CS(=O)CC(=O)NCc3cccnc3)c(C)o2)cc1OC (stereo not drawn) 78.2%
CCc1nnc(NC(=O)c2cccs2)s1 60.3%
CC1CN(c2cc(=O)n(Cc3ccc(F)cc3)c(=O)[nH]2)CC(C)O1 (stereo not drawn) 70.7%
C[N+]1(CCNC(=O)/C=N/O)CCCCC1 95.9%

inhibition, inactive:
COCc1nnc(NC(=O)CS(=O)(=O)Cc2ccccc2)s1 -4.96%
O=C(CN1C(=O)c2ccccc2S1(=O)=O)N1CCc2ccccc21 -11.2%
CN(C)/C=C(\C#N)C(=O)c1cccnc1Oc1ccc(F)cc1F -4.48%
CC(c1ccccc1)n1c(NCCCn2ccnc2)nc2c1c(=O)[nH]c(=O)n2C (stereo not drawn) -13.2%
CC(=O)Nc1ccc(NC(=O)c2sc3nc4c(c(-c5ccc(C)cc5)c3c2N)CCC4)cc1 -27.3%
Cc1cccc(N2C(=O)C3C(c4ccccc4)OC4(C(=O)c5ccccc5C4=O)C3C2=O)c1 (stereo not drawn) -6.04%
Cc1ccc(S(=O)(=O)NCC(C)NS(C)(=O)=O)cc1 (stereo not drawn) -7.03%
CC(C)C[C@@H](N)c1nnc(SCC(=O)c2ccc(Cl)cc2)o1 -3.08%
COc1cc(OC)cc(-c2cc3nc(C4CCN(C(=O)OC(C)(C)C)CC4)cc(=O)n3[nH]2)c1 -8.81%
COc1ccc(CN(Cc2ccco2)S(=O)(=O)c2ccc(S(=O)(=O)N3CCCC3)cc2)cc1 -1.36%
CN(Cc1ccccc1)C(=O)COc1ccccc1 -6.87%
COc1ccc(-c2nc(CS(=O)CC(=O)NCc3ccccn3)c(C)o2)cc1 (stereo not drawn) -9.42%
COc1ccc(-c2nnc(SCC(=O)NC3CCCCC3)o2)cc1OC -12.8%
COc1ccc(C2Nc3ccccc3C(=O)N2Cc2ccccc2)cc1Cn1nnc2ccccc21 (stereo not drawn) -11.2%
COc1ccc(NC(=O)Cn2nnc(C(=O)NCCc3ccc(OC)c(OC)c3)c2N)cc1 -3.12%
CCCSc1nc2c(c(=O)n(C)c(=O)n2C)n1Cc1ccc(C)cc1 6.87%
O=C(NCCCCCCCCCNC(=O)C(F)(F)F)C(F)(F)F -9%
CCN1C(=O)/C(=C2/Sc3ccc(OC)cc3N2C)SC1=Nc1ccc(C)cc1 -9.58%
CCC(C)(C)n1nnnc1CN1CCN(c2nc3ccc(C)cc3cc2C#N)CC1 -9.44%
CCOC(=O)Nc1ccc2c(c1)N(C(=O)CCN1CCN(CCO)CC1)c1ccccc1CC2 -25.9%
CC1(C)Cc2c(sc3nc(SCC(=O)NCc4ccccc4)n(-c4ccccc4)c(=O)c23)CS1 -3.27%
Cn1nc(-c2ccccc2)c(CSc2cccc(Cl)c2)c1Cl -5.77%
CCCc1nc2scc(-c3ccc(C)cc3)c2c(=O)n1N 5.26%
CS(=O)(=O)n1nc(-c2ccccc2)nc1NCc1ccco1 -17.7%
COc1ccc(C2=NOC3(CC(=O)N(c4ccc(Cl)cc4)C3=O)C2)c(OC)c1 (stereo not drawn) -9.65%
CCc1ccc2c(c1)cc(CN(C(=S)Nc1ccccc1Cl)C1CC1)c1nnnn12 -115%
Cc1cc(S(=O)(=O)NC2CCCCC2)ccc1OCC(=O)NCc1cccnc1 -6.44%
COc1ccc(C2CC(c3ccc(C)cc3)Nc3nc(N)nn32)cc1 (stereo not drawn) -3.47%
COc1ccc(C2=Nc3cc(C)ccc3OC2)cc1 -6.91%
COC(=O)/C=C/C(=O)NCc1ccco1 -9.17%
O=C(CSCc1ccc([N+](=O)[O-])cc1)Nc1cccc(C(=O)Nc2ccccc2C(=O)O)c1 -6%
COc1ccc(-n2cnc3cc(NCc4ccco4)ccc32)cc1 -1.91%
O=C(NCc1ccccn1)c1cc(-c2ccccc2Cl)on1 -11.3%
CCN(CC)Cc1cc(C(C)=O)ccc1O -5.02%
CCOC(=O)Cc1csc(NC(NC(=O)OCC)(C(F)(F)F)C(F)(F)F)n1 -10.9%
COc1ccc(C(=O)Nc2ncc3c(n2)-c2ccccc2CC3)cc1 -1.84%
O=C(Nc1ccccc1Cl)O/N=C(/c1ccccc1)c1ccccn1 -2.38%
Fc1ccccc1COc1ccccc1CNCc1ccncc1 -5.47%
CCC(=O)NCCc1nc2ccccc2n1CC -12.5%
Cc1c(Nc2nc3ccccc3nc2NS(=O)(=O)c2cccs2)c(=O)n(-c2ccccc2)n1C -2.91%
CCC(C)Sc1nnc(-c2c[nH]c3ccccc23)n1CCOC (stereo not drawn) -10.2%
CC(=O)N/C(=C/c1ccc(Cl)cc1)C(=O)NCCc1c[nH]c2ccccc12 -8.99%
Cn1nc(C(F)(F)F)c(C(=O)Nc2cccc(C(F)(F)F)c2)c1SCc1ccc(Cl)cc1 -9.84%
O=C1c2ccccc2C(Nc2ccc3c(c2)OCCO3)N1Cc1ccco1 (stereo not drawn) -13.3%
COc1ccc(C(=O)c2c(C)oc3cc([N+](=O)[O-])c(O)c([N+](=O)[O-])c23)cc1 -2.19%
CCNC(=S)N1CCN(C(=O)c2ccco2)CC1 -10.9%
COc1ccc(/C=C/C(=O)Nc2c(C)nn(C)c2C)cc1COc1ccc(Br)cc1 -7.02%
CC/C(=N/Nc1ccccc1)c1cnnc(SC)n1 -14.3%
Cc1ccc(C(=O)NCCNS(=O)(=O)c2ccccc2)cc1 -5.51%
Cc1c(Nc2cc(N3CCCC(C)C3)c3nonc3c2[N+](=O)[O-])c(=O)n(-c2ccccc2)n1C (stereo not drawn) -8.74%
CC1CCN(c2ccc(S(=O)(=O)Nc3cc(C(=O)O)cc(C(=O)O)c3)cc2[N+](=O)[O-])CC1 -8.56%
CN1/C(=C\C=C2\N=C(c3ccc(F)cc3)OC2=O)C(C)(C)c2ccccc21 -25.2%
CCOC(=O)c1ccc2c(c1)nc(SCC(=O)NC(C)C)n2CC -12.9%
CCOC(=O)c1cc(C#N)c(N2CCCCC2)nc1-c1ccccc1 -7.56%
CC1CC(C)CN(C(=O)CSc2nnc(CSc3ncccn3)n2C)C1 (stereo not drawn) -3.56%
